Test results: PubChem BioAssay AID1159580 (chemical genetic matrix, 2015)
Out of some 5,500 compounds screened, about 2,000 (36%) were called active. Roughly 18% stayed inconclusive and do not appear here. Rule as the data show it: active = normalized growth mostly below about 0.91 (no sharp cut-off); inconclusive = no clear call, values can overlap the other calls; inactive = mostly above about 0.92. The list shows a part of the results.

Assay: chemical genetic growth profiling, strain panel (AID 1159580);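 also: tested at 20 µM; growth read once vehicle control cultures reached saturation at 30 °C; 1 = growth at the plate median or of vehicle wells; lower values mean less growth of the strain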
Conditions: growth OD

Measured: normalized growth

CC(=O)N[C@@H](Cc1c[nH]c2ccccc12)C(=O)O
inactive: S. cerevisiae deletion strains, locus YJR075W, strain HOC1, hits give low values 1 | S. cerevisiae deletion strains, locus YKL009W, strain mrt4, hits give low values 0.981 | S. cerevisiae deletion strains, locus YKL068W, hits give low values 1.01 | S. cerevisiae deletion strains, locus YKL085W, strain MDH1 (second series), hits give low values 1.01 | S. cerevisiae deletion strains, locus YKL085W, strain MDH1, hits give low values 1.01 | S. cerevisiae deletion strains, locus YKL160W, strain elf1, hits give low values 0.962 | S. cerevisiae deletion strains, locus YKL190W, strain CNB1, hits give low values 1 | S. cerevisiae deletion strains, locus YKR001C, strain vps1, hits give low values 1.02 | S. cerevisiae deletion strains, locus YKR026C, strain gcn3, hits give low values 0.987 | S. cerevisiae deletion strains, locus YKR091W, strain srl3, hits give low values 0.977 | S. cerevisiae deletion strains, locus YLL001W, strain dnm1, hits give low values 0.983 | S. cerevisiae deletion strains, locus YLL026W, hits give low values 0.99 | S. cerevisiae deletion strains, locus YLL041C, strain sdh2, hits give low values 1 | S. cerevisiae deletion strains, locus YLR027C, strain aat2, hits give low values 0.994 | S. cerevisiae deletion strains, locus YLR039C, strain RIC1, hits give low values 1.02 | S. cerevisiae deletion strains, locus YLR058C, strain SHM2, hits give low values 1.01 | S. cerevisiae deletion strains, locus YLR102C, strain apc9, hits give low values 1.02 | S. cerevisiae deletion strains, locus YLR113W, strain HOG1, hits give low values 1 | S. cerevisiae deletion strains, locus YLR221C, strain rsa3, hits give low values 1.01 | S. cerevisiae deletion strains, locus YLR258W, strain gsy2, hits give low values 0.967 | S. cerevisiae deletion strains, locus YLR262C, strain YPT6 (second series), hits give low values 1.02 | S. cerevisiae deletion strains, locus YLR262C, strain YPT6, hits give low values 1.02 | S. cerevisiae deletion strains, locus YLR268W, strain sec22, hits give low values 1.04 | S. cerevisiae deletion strains, locus YLR320W, strain mms22, hits give low values 1.02 | S. cerevisiae deletion strains, locus YLR330W, strain CHS5, hits give low values 1.01 | S. cerevisiae deletion strains, locus YLR342W, strain FKS1 (second series), hits give low values 1.04 | S. cerevisiae deletion strains, locus YLR342W, strain FKS1, hits give low values 0.981 | S. cerevisiae deletion strains, locus YLR357W, strain rsc2, hits give low values 0.983 | S. cerevisiae deletion strains, locus YLR370C, strain arc18, hits give low values 0.995 | S. cerevisiae deletion strains, locus YLR371W, strain rom2, hits give low values 1.03 | S. cerevisiae deletion strains, locus YLR384C, strain iki3, hits give low values 0.984 | S. cerevisiae deletion strains, locus YLR418C, strain cdc73, hits give low values 1.07 | S. cerevisiae deletion strains, locus YML016C, strain PPZ1, hits give low values 1.01 | S. cerevisiae deletion strains, locus YML032C, strain rad52, hits give low values 1.02 | S. cerevisiae deletion strains, locus YML120C, strain ndi1, hits give low values 0.989 | S. cerevisiae deletion strains, locus YML124C, strain tub3, hits give low values 1.02 | S. cerevisiae deletion strains, locus YMR058W, strain fet3, hits give low values 0.988 | S. cerevisiae deletion strains, locus YMR078C, strain ctf18, hits give low values 1.02 | S. cerevisiae deletion strains, locus YMR125W, strain sto1, hits give low values 0.973 | S. cerevisiae deletion strains, locus YMR129W, hits give low values 0.976 | S. cerevisiae deletion strains, locus YMR205C, strain PFK2, hits give low values 0.985 | S. cerevisiae deletion strains, locus YMR223W, strain ubp8, hits give low values 1.02 | S. cerevisiae deletion strains, locus YMR231W, strain pep5, hits give low values 0.978 | S. cerevisiae deletion strains, locus YMR263W, strain SAP30, hits give low values 0.998 | S. cerevisiae deletion strains, locus YMR307W, strain GAS1, hits give low values 0.959 | S. cerevisiae deletion strains, locus YNL067W, strain RPL9B, hits give low values 1.01 | S. cerevisiae deletion strains, locus YNL071W, strain lat1, hits give low values 0.99 | S. cerevisiae deletion strains, locus YNL128W, strain TEP1, hits give low values 1.01 | S. cerevisiae deletion strains, locus YNL153C, strain GIM3, hits give low values 1.01 | S. cerevisiae deletion strains, locus YNL183C, strain NPR1, hits give low values 0.886 | S. cerevisiae deletion strains, locus YNL209W, strain ssb2, hits give low values 0.989 | S. cerevisiae deletion strains, locus YNL233W, strain BNI4, hits give low values 1.01 | S. cerevisiae deletion strains, locus YNL248C, strain rpa49, hits give low values 0.98 | S. cerevisiae deletion strains, locus YNL250W, strain rad50, hits give low values 1 | S. cerevisiae deletion strains, locus YNL271C, strain bni1, hits give low values 1.03 | S. cerevisiae deletion strains, locus YNL298W, strain CLA4, hits give low values 1.02 | S. cerevisiae deletion strains, locus YNL307C, strain MCK1, hits give low values 1.03 | S. cerevisiae deletion strains, locus YNL322C, strain KRE1 (second series), hits give low values 0.995 | S. cerevisiae deletion strains, locus YNL322C, strain KRE1, hits give low values 1 | S. cerevisiae deletion strains, locus YNR049C, strain mso1, hits give low values 0.959 | S. cerevisiae deletion strains, locus YNR052C, strain pop2, hits give low values 1.01 | S. cerevisiae deletion strains, locus YOL006C, strain TOP1, hits give low values 1.09 | S. cerevisiae deletion strains, locus YOL012C, strain htz1 0.924 | S. cerevisiae deletion strains, locus YOL147C, strain pex11, hits give low values 1.02 | S. cerevisiae deletion strains, locus YOR001W, strain rrp6, hits give low values 1.01 | S. cerevisiae deletion strains, locus YOR061W, strain CKA2, hits give low values 1.01 | S. cerevisiae deletion strains, locus YOR069W, strain VPS5, hits give low values 1 | S. cerevisiae deletion strains, locus YOR070C, strain gyp1, hits give low values 0.996 | S. cerevisiae deletion strains, locus YOR080W, strain dia2, hits give low values 0.986 | S. cerevisiae deletion strains, locus YOR083W, strain WHI5, hits give low values 0.97 | S. cerevisiae deletion strains, locus YOR106W, strain vam3, hits give low values 0.964 | S. cerevisiae deletion strains, locus YOR136W, strain idh2, hits give low values 1.01 | S. cerevisiae deletion strains, locus YOR144C, strain elg1, hits give low values 1.02 | S. cerevisiae deletion strains, locus YOR184W, strain ser1, hits give low values 1.02 | S. cerevisiae deletion strains, locus YOR231W, strain MKK1, hits give low values 0.994 | S. cerevisiae deletion strains, locus YOR265W, strain rbl2, hits give low values 1.01 | S. cerevisiae deletion strains, locus YOR270C, strain vph1, hits give low values 1.01 | S. cerevisiae deletion strains, locus YOR290C, strain snf2, hits give low values 0.974 | S. cerevisiae deletion strains, locus YOR316C, strain cot1, hits give low values 1.02 | S. cerevisiae deletion strains, locus YPL051W, strain arl3, hits give low values 0.989 | S. cerevisiae deletion strains, locus YPL055C, strain LGE1, hits give low values 1.01 | S. cerevisiae deletion strains, locus YPL078C, strain atp4, hits give low values 0.978 | S. cerevisiae deletion strains, locus YPL106C, strain sse1, hits give low values 0.949 | S. cerevisiae deletion strains, locus YPL240C, strain hsp82, hits give low values 1 | S. cerevisiae deletion strains, locus YPL241C, strain CIN2, hits give low values 1 | S. cerevisiae deletion strains, locus YPL256C, strain CLN2, hits give low values 0.99 | S. cerevisiae deletion strains, locus YPR119W, strain clb2, hits give low values 1.02 | S. cerevisiae deletion strains, locus YPR141C, strain kar3, hits give low values 1.02 | S. cerevisiae deletion strains, locus YPR163C, strain tif3, hits give low values 1.04 | S. cerevisiae deletion strains, locus YPR167C, strain met16, hits give low values 1.01 | S. cerevisiae deletion strains, strain wtn01, hits give low values 1.01 | S. cerevisiae strains, strain wild type, hits give low values 1
